Lamin A splicing – qHTS Assay for Modulators of Lamin A Splicing; HeLa LMNA splicing GFP/RFP minigene ratio, 48 h; Potency, µM (top dose mostly 46.1 µM), for inactives: at the highest dose ratio change, negative = inhibition, usual class: inhibitors; 200,000 compounds, 0.01% hits; active means well fitted inhibition curve with a large enough effect in the signal ratio, with a control signal flat, not every such curve was filed as active; inconclusive means small, poorly fitted or top-dose-only effect, or effect the other way, or a change in a side signal; the % refers to the signal ratio; further: potency means the concentration at half of the fitted maximal effect
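S3 HeLa stable clones carrying a lamin A-EGFP splicing minigene plus DsRed2 were seeded at 600 cells/well in Opti-MEM with 2% FBS, pin-dosed and incubated 48 h at 37°C. Acumen cytometry (488 nm) gave the GFP/RFP total-intensity ratio.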
HPGD inh – qHTS Assay for Inhibitors of HPGD (15-Hydroxyprostaglandin Dehydrogenase). 15-hydroxyprostaglandin dehydrogenase [NAD(+)] (Homo sapiens), P15428. purified HPGD, NADH fluorescence kinetic, PGE2 substrate. Potency, µM, inactives show top-dose activity change, negative = inhibition, hits mostly inhibitors. 150,000 compounds, 4.3% hits; further: potency means the concentration at half of the fitted maximal effect
Target sequence (P15428 whole entry, looked up): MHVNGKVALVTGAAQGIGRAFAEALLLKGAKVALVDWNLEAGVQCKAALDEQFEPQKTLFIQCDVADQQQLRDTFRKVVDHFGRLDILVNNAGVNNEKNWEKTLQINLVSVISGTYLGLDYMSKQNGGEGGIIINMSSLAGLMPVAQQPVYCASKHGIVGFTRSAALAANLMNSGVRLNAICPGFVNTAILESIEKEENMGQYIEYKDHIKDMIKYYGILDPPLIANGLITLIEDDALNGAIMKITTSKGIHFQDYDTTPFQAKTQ
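20 nM HPGD preincubated 15 min at room temperature with compound in 50 mM Tris-HCl pH 8, 0.01% Tween 20. Started with 1 mM NAD+ and 30 uM prostaglandin E2; NADH fluorescence (360/450 nm) read 5 times over 30-s intervals, last minus first.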
PNC inhibitor – High Content Assay for Compounds that inhibit the Assembly of the Perinucleolar Compartment; PC3M PTB-GFP, PNC prevalence imaging, 16 h; stronger effect = lower value; activity change (PNC), negative = inhibition, % at 10 µM; 140,000 compounds, 3.1% hits; AID 2417, 2010;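 active means readout at or below -70, meaning at least 70% loss of cells showing the perinucleolar compartment, a nuclear body marking cancer cells; inconclusive means readout between -30 and a set limit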;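 further: plate controls were DMSO wells for no effect and camptothecin positive control wells for full effect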
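Read-out is percentage of cells bearing a perinucleolar compartment, from automated 20x imaging of fixed, Hoechst-stained PC3M PTB-GFP cells. Cells were seeded 4 h, then exposed 16 h to compound (23 nl of library stock) in duplicate plates.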
ALDH1A1 inh – qHTS Assay for Inhibitors of Aldehyde Dehydrogenase 1 (ALDH1A1); Aldehyde dehydrogenase 1A1 (Homo sapiens), P00352; Potency, µM (highest dose often 75.3 µM), for the others: at the top dose activity, negative = inhibition, usual class: inhibitors; 220,000 compounds, 7.3% hits; Purified ALDH1A1, NADH fluorescence, propionaldehyde substrate;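 further: potency means the concentration at half of the fitted maximal effect; plate controls were no enzyme wells and a reference inhibitor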
Target sequence (P00352 whole entry, looked up): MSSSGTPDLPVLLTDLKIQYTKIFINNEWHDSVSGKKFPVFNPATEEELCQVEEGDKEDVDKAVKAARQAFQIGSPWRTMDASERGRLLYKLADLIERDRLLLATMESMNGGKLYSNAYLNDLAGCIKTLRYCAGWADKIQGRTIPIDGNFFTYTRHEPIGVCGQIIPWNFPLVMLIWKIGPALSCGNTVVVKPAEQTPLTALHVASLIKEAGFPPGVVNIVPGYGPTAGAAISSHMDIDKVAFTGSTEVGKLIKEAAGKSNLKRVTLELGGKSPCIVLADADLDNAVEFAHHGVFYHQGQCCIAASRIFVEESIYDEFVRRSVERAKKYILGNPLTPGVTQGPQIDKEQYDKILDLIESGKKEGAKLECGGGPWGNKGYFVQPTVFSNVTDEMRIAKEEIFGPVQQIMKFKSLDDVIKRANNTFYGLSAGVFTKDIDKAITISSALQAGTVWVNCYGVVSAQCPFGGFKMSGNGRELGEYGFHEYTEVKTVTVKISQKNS
ALOX12 inhib – qHTS Assay for Inhibitors of 12-hLO (12-human lipoxygenase); purified 12-hLO, xylenol orange hydroperoxide absorbance; Potency, µM (series often up to 57.1 µM), inactives show at the top dose activity change, negative = inhibition, usual class: inhibitors; 150,000 compounds, 0.12% hits; AID 1452, 2008; active means well fitted inhibition curve with a large enough effect; inconclusive means small, poorly fitted or top-dose-only effect; further: potency means the concentration at half of the fitted maximal effect; nearly all actives have a fitted effect of over 55% in size
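Xylenol orange chromogenic assay: hydroperoxide from 12hLO oxidises Fe(II), giving red-shifted Fe(III)-XO absorbance. Conditions: 150 nM enzyme, 40 uM arachidonic acid, 25 mM Hepes pH 7.0, 0.01% Triton X-100, 30 min, room temperature.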
Active calls of the source: *; ? = inconclusive; nt = no result given; [ ] = dose if it differs, or a comment. In the library only some 10% were active in any assay of this set; here they are far more common. Unless noted, the call rests on the fitted dose curve; in most records, active means well fitted inhibition curve with a large enough effect (not every such curve was filed as active); inconclusive means small, poorly fitted or top-dose-only effect, or another doubt; inactive means no such curve, though single readings can be large or run the other way. Unless noted, on the % scale 0 is the no-effect control and ±100 the full control effect.

SMILES | Lamin A splicing | HPGD inh | PNC inhibitor | ALDH1A1 inh | ALOX12 inhib
O=C(COC(=O)CCCN1C(=O)c2ccccc2C1=O)Nc1ncc(Cl)cc1Cl | 14% | -17% | -100* | -3% | -11%
Cc1nnc(SCC(=O)N2CC(=O)Nc3ccccc32)n1-c1ccccc1 | ? | -11% | 10 | -5% | -3%
CCOc1ccc(NC(=S)NC(=O)/C=C/c2ccc(OC)c(OC)c2)c([N+](=O)[O-])c1 | -5% | 22µM* | 6 | -3% | -8%
COc1cccc(NC=C2C(=O)OC(C)(C)OC2=O)c1 | 14% | -8% | -17 | 10µM* | 3%
O=C(O)c1cc(C(=O)O)nc(C(=O)O)c1 | nt | -10% | nt | -4%[13.5 µM] | -2%[11.4 µM]
CS(=O)(=O)c1ccc(/C=N\NC(N)=S)cc1 | nt | -11% | nt | ? | 0%[11.4 µM]
CCCCN1CN(Cc2ccccc2)CNC1=S | -1% | 5% | ? | 0% | -14%
O=C(CC12CC3CC(CC(C3)C1)C2)NC(=S)N1CCCCC1 | -2% | ? | 19 | 20µM* | -3%
N#CC(C#N)=C1C=C2C=C(N3CCCCCC3)CCC2CC1 (centres undefined) | ? | -11% | -134* | ? | -21%
CCCCCCCCCCCCCCC[C@H](O)[C@@H](N)CO | nt | -5% | nt | 7% | 2%
CC1CCc2c(C(=O)NCC3CCCO3)csc2C1 (centres undefined) | 22% | 7.9µM* | -11 | ? | -5%
Cc1cccc(C)c1NC(=O)C[N+](C)(C)C | -15% | 2% | nt | -2% | -3%
CCOC(=O)C1=C(C)NC(=O)NC1c1ccc2c(c1)OCCO2 (centres undefined) | 7% | -3% | -100* | 13% | -4%
O=C(Nc1ccccc1)N(Cc1cccc(Cl)c1)c1ccccn1 | -2%[46 µM] | nt | nt | nt | nt
CCOC(=O)c1c(NC(=O)COC(=O)Cn2cnc3ccccc32)sc2c1CCC(C)C2 (centres undefined) | 7% | -25% | 23 | 7.9µM* | -19%
Cc1ccc(NC(=S)NC(=O)c2ccc(F)cc2)cc1S(=O)(=O)Nc1ccccc1Cl | ? | -10% | 0 | 13µM* | ?
N#CC1=C(N)N2C(=C(C#N)C13CCN(Cc1ccccc1)CC3)Nc1ccccc12 | -15% | -16% | -5 | ? | -2%
CCOc1cc(C2C3=C(CCCC3=O)N(C)C3=C2C(=O)CCC3)cc(Cl)c1O | -7% | -18% | -100* | -4% | -5%
CCCCc1ccc(NC(=O)CSc2nnc3[nH]c(=O)cc(C)n23)cc1 | 4%[46 µM] | nt | nt | nt | nt
CCSc1nnc(-c2cc(Br)ccc2N=Cc2c(C)[nH]n(-c3ccccc3)c2=O)c(=O)[nH]1 | 10%[46 µM] | nt | nt | ? | nt
c1ccn(-c2ccc(N3CCOCC3)cc2)c1 | 0% | -29% | 0 | ? | -9%
COc1ccc(-n2nc(C(=O)NCC(=O)NCc3ccccc3OC)c3ccccc3c2=O)c(OC)c1 | 2%[9.22 µM] | nt | nt | 1% | nt
CC(=O)N1CCCc2cc(S(=O)(=O)N3CCN(c4ccc(F)cc4)CC3)ccc21 | -12%[46 µM] | nt | nt | nt | nt
CCOC(=O)/C(C#N)=C/c1ccc(SC)cc1 | nt | nt | nt | 18µM* | nt
CC(C)(C)c1ccc(C(=O)NCCc2csc3nc(-c4ccccc4F)nn23)cc1 | -2%[46 µM] | nt | nt | nt | nt
SMILES | Lamin A splicing | HPGD inh | PNC inhibitor | ALDH1A1 inh | ALOX12 inhib
CCOC(=O)c1c(-c2ccc(C)o2)csc1NC(=S)NC(=O)c1cccs1 | -11% | ? | 48 | 18µM* | 8%
COc1cccc2[nH]c(C(=O)NN)c(N)c12 | nt | nt | nt | 28µM* | nt
Cc1cccc(N2C(=O)CC(Sc3nc(C)cc(C)n3)C2=O)c1 (centres undefined) | -1% | -26% | -15 | ? | 5%
CCOC(=O)c1ccc(Nc2nnc3nc(C)cc(C)n23)cc1 | 1% | 22µM* | 6 | ? | 3%
Cc1c(NC(=S)N/N=C/c2ccc(N(C)C)cc2)c(=O)n(-c2ccccc2)n1C | -7% | ? | 14 | ? | -2%
COc1cc(C(=O)NCc2ccccc2)cc(Br)c1OC | ? | 22µM* | ? | 3% | -2%
O=C(NNC(=S)NCc1ccco1)c1cccs1 | 0% | nt | 28 | ? | 2%
Cc1[nH]c2ccccc2c1SCCNC(=O)c1ccc(Br)o1 | ? | 14µM* | ? | -2% | -4%
CC(C)c1ccc(C2CC(=O)N3CN(Cc4ccco4)CSC3=C2C#N)cc1 (centres undefined) | 0% | 16µM* | -16 | 14µM* | ?
COCCNC(=O)CSc1nnc(-c2ccc(OC)c(OC)c2)c(-c2ccc(OC)c(OC)c2)n1 | -21%[46 µM] | nt | nt | nt | nt
CCSc1cc(C2C(C#N)=C(N)OC(C)=C2C(=O)OC)c(C)o1 (centres undefined) | -3% | -26% | 28 | 20µM* | -4%
Cc1ccc(CSc2nc3ccccc3c(=O)n2Cc2ccco2)cc1 | ? | -15% | -10 | -10% | 5%
Nc1nc2ccc(C(=O)NCCOC(=O)C3CCCCC3)cc2s1 | 5%[46 µM] | nt | nt | 10µM* | nt
N=C(c1ccc2ccccc2c1)c1ccccc1Cc1ccccc1 | nt | -11% | nt | 3%[13.5 µM] | 2%[11.4 µM]
Cc1ccc(N=Cc2cc(Br)cc(Cl)c2O)cc1 | nt | nt | nt | 13% | nt
COc1cccc(CNC(=O)Cn2c(=O)ccc3cc(S(=O)(=O)N4CCC(C)CC4)ccc32)c1 | -11%[46 µM] | nt | nt | nt | nt
CCOC(=O)C1=NN(C(=O)COc2ccccc2)C(O)(c2ccc(Cl)cc2)C1 (centres undefined) | 2%[46 µM] | nt | nt | -1% | nt
Cc1ccc2sc(NC(=O)CN3C(=O)c4ccccc4C3=O)nc2c1C | -3% | -7% | -119* | 4% | 3%
O=C(OCc1cc(=O)n2nc(-c3cccs3)sc2n1)c1ccccc1 | 7%[46 µM] | nt | nt | nt | nt
COC(=O)c1ccc(SCC(=O)N2CCC(C)CC2)c([N+](=O)[O-])c1 | -2% | -17% | 24 | ? | -2%
CC(C)C(NC(=S)Nc1ccccc1)C(=O)O (centres undefined) | ? | 32µM* | ? | 4% | 5%
O=C(Nc1ccccc1Cl)C(Cl)C(=O)c1ccccc1 (centres undefined) | nt | nt | nt | 1.8µM* | nt
CO[C@@H]1/C=C\O[C@]2(C)Oc3c(C)c(O)c4c(O)c(c(CN5CCN(C)CC5)c(O)c4c3C2=O)NC(=O)/C(C)=C\C=C[C@@H](C)[C@@H](O)[C@H](C)[C@@H](O)[C@H](C)[C@H](OC(C)=O)[C@@H]1C | nt | nt | nt | nt | -8%[11.4 µM]
C1=Nc2c(NCc3ccccc3)ncnc2Oc2ccccc21 | ? | 25µM* | 16 | -12% | 2%
CCN(CC)C(=O)Cn1c(=O)n(-c2ccc(C)c(C)c2)c(=O)c2c(C)c(C(=O)N(CC)CC)sc21 | 7%[46 µM] | nt | nt | nt | nt

Bioassay records: PubChem, National Center for Advancing Translational Sciences (NCATS)
